Assay [1] in a line: optical density shifts of acrAB sulA E. coli – strain DRC41, OD650, 48 h, E. coli filamentation inducer project, primary screen (AID 1152).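 Also: E. coli MC1000 strain DRC41 lacking acrAB efflux pump and sulA.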 The conditions noted are these: higher = more signal, called active from +8 up or from −8 down.
Assay [2] in a line: probe aLefty1 binding on compound microarray – biochemical, small-molecule microarray, 635/667 nm fluorescence, primary screen (AID 1153).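 Also: score merges spot fluorescence with signal-to-noise ratio from the scanned slide images.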 As to conditions: higher = more signal.
A short description of assay [3]: plasmodial surface anion channel blockers, osmotic lysis – cell-based, P. falciparum Indochina, OD700, 1 h, primary screen (AID 1154). As to conditions: P. falciparum Indochina infected RBC osmotic lysis, higher = more signal, called active from +8 up or from −8 down.
Assay [4] can be described thus: plasmodial surface anion channel blockers, osmotic lysis – cell-based, P. falciparum Indochina, OD700, 2 h, primary screen (AID 1155).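 Also: lysis reports solute entry through the parasite surface anion channel PSAC.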 As to conditions: P. falciparum Indochina infected erythrocytes, higher = more signal, called active from +8 up or from −8 down.
Assay [5] is described as follows: changes in parasitized red cell lysis, either direction – P. falciparum Indochina, OD700, 3 h, PSAC antagonist project, primary screen (AID 1156). As to conditions: P. falciparum-infected erythrocytes, osmotic lysis, higher = more signal, called active from +8 up or from −8 down.
Assay [6] in a line: plasmodial surface anion channel blockers, osmotic lysis – cell-based, P. falciparum Indochina, OD700, 18 h, primary screen (AID 1157). As to conditions: P. falciparum Indochina infected erythrocytes, osmotic lysis OD700, 18 h; higher = more signal, called active from +8 up or from −8 down.
The nature of assay [7]: S6 kinase pathway phospho-S6 level changes – cell-based, A549, cytoblot, luminescence, serum-stimulated, primary screen (AID 1158).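 Also: serum-stimulated A549 lung adenocarcinoma cells; signal is phosphorylated S6 detected by cytoblot immunostaining with HRP secondary.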 The conditions noted are these: 5 h, higher = more signal.
Assay [8] deals with NADPH oxidase 2 (Homo sapiens) (UniProt P04839). As to the kind of experiment: compounds shifting NOX2 Amplex Red fluorescence – cell-based, HEK293-NOX2, PMA-stimulated, NOX inhibitor project, primary screen (AID 1159). Also: test concentration not given here. The conditions noted are these: 45 min, higher = more signal, called active from +8 up or from −8 down.
The target of assay [9] is NADPH oxidase 4 (Homo sapiens) (UniProt Q9NPH5). The experiment in a line: compounds shifting NOX4 Amplex Red fluorescence – cell-based, HEK293-NOX4, tetracycline-induced, NOX inhibitor project, primary screen (AID 1160). As to conditions: HEK293-NOX4, Amplex Red H2O2 fluorescence, 45 min; higher = more signal, called active from +8 up or from −8 down.
In assay [10] the target is NADPH oxidase 5 (Homo sapiens) (UniProt Q96PH1). As to the kind of experiment: compounds shifting NOX5 Amplex Red fluorescence – cell-based, HEK293-NOX5, NOX inhibitor project, primary screen (AID 1161). As to conditions: HEK293-NOX5, ionomycin, 45 min, higher = more signal.
Assay [11] in a line: compound effects on lung adenocarcinoma cell viability – A549, calcein-AM fluorescence, 48 h, basal, profiling panel (AID 1162). Also: test concentration not given here. The conditions noted are these: higher = more signal.
A short description of assay [12]: compound effects on differentiated 3T3-L1 adipocyte viability – cell-based, 3T3-L1 adipocytes, calcein-AM fluorescence, 48 h, basal, profiling panel (AID 1163). Also: test concentration not given here. The conditions noted are these: 3T3-L1 adipocytes viability, higher = more signal.
The nature of assay [13]: compound effects on hepatocellular carcinoma cell viability – HepG2, calcein-AM fluorescence, 48 h, basal, profiling panel (AID 1164). Also: test concentration not given here. The conditions noted are these: higher = more signal.
Assay [14] can be described thus: compound effects on multiple myeloma cell viability – MM1S, calcein-AM fluorescence, 48 h, basal, profiling panel (AID 1165). Also: test concentration not given here. As to conditions: higher = more signal.
The nature of assay [15]: calcein-AM signal in unstimulated myeloma cells – cell-based, calcein-AM fluorescence, 48 h, PK04 Diversity Set, profiling panel (AID 1166).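 Also: cells grown under basal conditions without added stimulus; test concentration not given here.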 As to conditions: RPMI8226 myeloma viability, higher = more signal.
Assay [16] in a line: JC-1 mitochondrial signal, unstimulated HepG2 cells – cell-based, JC-1 fluorescence, 24 h, 100 nL compound, profiling panel (AID 1167). Also: test concentration not given here. The conditions noted are these: HepG2 mitochondrial potential, higher = more signal.
The nature of assay [17]: JC-1 mitochondrial signal, unstimulated adipocytes – cell-based, JC-1 fluorescence, 3T3-L1 adipocytes, 24 h, 100 nL compound, profiling panel (AID 1168). Also: test concentration not given here. The conditions noted are these: JC-1 mitochondrial fluorescence, higher = more signal, called active from +8 up or from −8 down.
Assay [18] can be described thus: JC-1 mitochondrial signal, unstimulated myeloma cells – cell-based, JC-1 fluorescence, RPMI8226, 24 h, 100 nL compound, profiling panel (AID 1169). Also: test concentration not given here. As to conditions: JC-1 mitochondrial potential fluorescence, higher = more signal.
Assay [19] in a line: JC-1 mitochondrial signal, unstimulated MM1S myeloma – cell-based, JC-1 fluorescence, 24 h, 100 nL compound, profiling panel (AID 1170). Also: test concentration not given here. The conditions noted are these: MM1S mitochondrial potential, higher = more signal.
Assay [20] can be described thus: resazurin metabolic signal in A549 cells – cell-based, resazurin fluorescence, 24 h, PK04 Diversity Set, profiling panel (AID 1171). Also: test concentration not given here. As to conditions: A549 viability, higher = more signal, called active from +8 up or from −8 down.

Calls of active or inactive are those of the source.

Chain of NADPH oxidase 4 (Homo sapiens) (Q9NPH5 whole entry, looked up): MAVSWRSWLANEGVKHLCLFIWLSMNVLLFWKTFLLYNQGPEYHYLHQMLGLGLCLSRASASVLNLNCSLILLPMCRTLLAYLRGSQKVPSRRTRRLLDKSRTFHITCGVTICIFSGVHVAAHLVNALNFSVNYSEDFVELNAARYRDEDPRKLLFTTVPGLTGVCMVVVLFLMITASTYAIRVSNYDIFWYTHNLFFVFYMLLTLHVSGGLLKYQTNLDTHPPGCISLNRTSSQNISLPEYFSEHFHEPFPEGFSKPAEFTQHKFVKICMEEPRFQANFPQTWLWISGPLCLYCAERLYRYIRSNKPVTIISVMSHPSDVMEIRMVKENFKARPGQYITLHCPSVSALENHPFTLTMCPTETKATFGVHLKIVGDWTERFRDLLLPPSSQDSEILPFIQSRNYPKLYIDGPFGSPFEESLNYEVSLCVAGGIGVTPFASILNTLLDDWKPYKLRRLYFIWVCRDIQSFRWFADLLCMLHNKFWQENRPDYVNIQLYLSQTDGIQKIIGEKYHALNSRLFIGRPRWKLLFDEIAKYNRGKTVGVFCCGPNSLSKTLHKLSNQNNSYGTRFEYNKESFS
Chain of NADPH oxidase 5 (Homo sapiens) (Q96PH1 whole entry, looked up): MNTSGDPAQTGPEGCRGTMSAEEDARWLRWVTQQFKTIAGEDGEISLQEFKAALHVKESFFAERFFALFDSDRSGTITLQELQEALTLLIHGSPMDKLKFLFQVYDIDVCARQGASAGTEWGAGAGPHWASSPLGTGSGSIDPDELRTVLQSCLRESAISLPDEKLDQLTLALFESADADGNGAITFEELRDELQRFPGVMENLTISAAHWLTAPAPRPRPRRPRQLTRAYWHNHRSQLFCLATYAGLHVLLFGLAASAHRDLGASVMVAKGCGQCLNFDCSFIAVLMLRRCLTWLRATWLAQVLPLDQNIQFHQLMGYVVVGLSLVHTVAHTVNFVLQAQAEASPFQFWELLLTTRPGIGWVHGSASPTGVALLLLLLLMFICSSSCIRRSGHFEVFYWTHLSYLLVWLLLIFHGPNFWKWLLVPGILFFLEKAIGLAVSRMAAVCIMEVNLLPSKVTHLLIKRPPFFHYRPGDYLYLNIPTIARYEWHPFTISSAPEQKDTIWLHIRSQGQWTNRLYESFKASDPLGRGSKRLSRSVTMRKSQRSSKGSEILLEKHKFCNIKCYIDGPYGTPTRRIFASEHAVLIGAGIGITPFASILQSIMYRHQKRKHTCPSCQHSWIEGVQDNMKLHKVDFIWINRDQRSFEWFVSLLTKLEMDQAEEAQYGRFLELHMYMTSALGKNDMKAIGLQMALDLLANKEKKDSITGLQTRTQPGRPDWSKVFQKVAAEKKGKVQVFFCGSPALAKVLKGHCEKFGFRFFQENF
Chain of NADPH oxidase 2 (Homo sapiens) (P04839 whole entry, looked up): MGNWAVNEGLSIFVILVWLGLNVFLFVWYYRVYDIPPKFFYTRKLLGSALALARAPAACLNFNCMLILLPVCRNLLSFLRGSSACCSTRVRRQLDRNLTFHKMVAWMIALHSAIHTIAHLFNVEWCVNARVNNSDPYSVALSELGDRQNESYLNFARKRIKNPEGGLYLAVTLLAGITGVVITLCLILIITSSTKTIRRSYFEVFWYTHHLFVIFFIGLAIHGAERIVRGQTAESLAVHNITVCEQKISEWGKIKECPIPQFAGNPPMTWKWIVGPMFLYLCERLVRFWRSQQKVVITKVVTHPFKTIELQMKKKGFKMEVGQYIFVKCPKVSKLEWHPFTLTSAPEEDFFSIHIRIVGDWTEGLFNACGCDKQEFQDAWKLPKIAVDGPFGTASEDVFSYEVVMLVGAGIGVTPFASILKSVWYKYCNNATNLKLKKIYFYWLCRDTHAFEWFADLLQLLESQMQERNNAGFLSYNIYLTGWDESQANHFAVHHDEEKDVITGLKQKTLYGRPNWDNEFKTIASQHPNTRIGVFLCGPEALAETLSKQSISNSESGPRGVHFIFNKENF

On to `O=C1[C@H]2[C@H]3[C@H](O)[C@H](O)CC(=NOC[C@@H](O)COCc4ccco4)[C@H]3CC[C@H]2C(=O)N1C[C@@H]1CCCO1`, for which the z-score in [1] was -0.362 (inactive); in assay [3], 0.342 (inactive); in assay [4] it was 0.276 (inactive); in assay [5], -0.425 (inactive); in assay [6] it was 0.33 (inactive); in assay [7], -0.637. Also, the z-score is 0.276 (inactive) in assay [8]; 0.557 (inactive) in assay [9]; -0.0426 in [10]; -0.0501 in assay [11]; -1.11 in assay [12]; -1.22 in assay [13]. Moreover, the z-score in assay [14] was 0.313; in [15], -0.907; in assay [16], -0.809; in assay [17] it was -0.605 (inactive); in assay [18] it was -0.271; in assay [19] it was -0.278. In addition, the z-score in assay [20] was 0.622 (inactive). Moreover, in [2], the composite z-score was -0.324.

Consider `COC(=O)CC=C[C@@H](C)[C@@H](C=NOCC[C@@H]1C=C[C@H](OC(C)=O)[C@@H](COC(C)=O)O1)NS(=O)(=O)c1ccc(C)cc1`, for which the z-score in [1] is 0.385 (inactive); in assay [3] it was 0.944 (inactive); in assay [4] it was 0.107 (inactive); in assay [5] it was -0.113 (inactive); in [6] it was 0.196 (inactive); in [7], -0.879. For the same compound, the z-score in assay [8] was 0.174 (inactive); in assay [9] it was 0.911 (inactive); in assay [10], -0.075; in assay [11], 0.498; in [12], 0.037; in assay [13], -0.726. Moreover, the z-score in [14] was 0.212; in assay [15], -0.128; in assay [16], -0.716; in assay [17] it was -1.63 (inactive); in assay [18] it was 0.533; in [19], 0.0173. For the same compound, the z-score in assay [20] is -0.364 (inactive). In [2], this compound gave a composite z-score of 0.212.

With `O=c1n(-c2ccccc2)c(=O)n2n1CC[C@@H]1C(=NOCc3ccccc3)[C@H]3O[C@H]3[C@@H](O)[C@@H]12`, the z-score in assay [1] is -0.422 (inactive); in [3], 6.33 (inactive); in [4] it was 0.0311 (inactive); in assay [5], 0.349 (inactive); in [6] it was 0.425 (inactive); in assay [7], -0.302. Besides, the z-score was -3.43 (inactive) in [8]; -0.13 (inactive) in [9]; 0.183 in assay [10]; 0.172 in assay [11]; -0.915 in [12]; 0.251 in assay [13]. In addition, the z-score in assay [14] is -0.232; in [15], 0.169; in [16], -0.406; in assay [17] it was -0.78 (inactive); in assay [18] it was -0.0915; in assay [19] it was -0.531. Further, in assay [20], the z-score was -1.08 (inactive). Further, in [2], the composite z-score was -0.514.

Take `CC(C)=CCCC(C)=CCON=C1C[C@@H](O)[C@@H](O)[C@@H]2[C@@H]3C(=O)N(C(C)(C)C)C(=O)[C@@H]3CC[C@@H]12`: the z-score in [1] was -1.31 (inactive); in assay [3], 1.43 (inactive); in assay [4] it was 0.761 (inactive); in [5], 0.916 (inactive); in [6], 0.821 (inactive); in assay [7] it was -0.227. Also, the z-score was -1.14 (inactive) in assay [8]; -1.2 (inactive) in assay [9]; -0.411 in [10]; 0.0392 in assay [11]; 0.523 in [12]; 0.121 in [13]. Moreover, the z-score in assay [14] is -1.09; in [15] it was -0.562; in assay [16], -0.279; in [17], -0.365 (inactive); in [18] it was -0.231; in [19], 0.947. In assay [20], the z-score is -1.03 (inactive). Besides, in [2], the composite z-score was 0.167.

`C#CCCCON=C1C[C@@H](O)[C@@H](O)[C@@H]2[C@@H]3C(=O)N(C(C)(C)C)C(=O)[C@@H]3CC[C@H]12`: the z-score in assay [1] was 0.233 (inactive); in assay [3], 3.84 (inactive); in assay [4] it was 0.371 (inactive); in assay [5], -0.342 (inactive); in [6], 0.204 (inactive); in [7], -0.162. Also, the z-score was -0.722 (inactive) in assay [8]; 0.132 (inactive) in assay [9]; 0.307 in assay [10]; 0.053 in [11]; -0.304 in assay [12]; 0.673 in [13]. The z-score in assay [14] is 0.505; in assay [15], -0.413; in [16], -0.161; in [17] it was -0.505 (inactive); in assay [18], 0.386; in assay [19], -0.708. In [20], the z-score was -0.496 (inactive). In [2], the composite z-score was 0.571.

The values above are taken from PubChem BioAssay.
